Our source for the Potency values is PubChem BioAssay (NCATS).

Records with an inconclusive call do not appear. Activity calls are given as the source filed them. Calls follow the shape of the dose curve; as a rule, active = well fitted inhibition curve with a large enough effect; inconclusive = small, poorly fitted or top-dose-only effect; inactive = no such curve, though single readings can be large or run the other way.
Potency is read from the fitted curve at half-maximal effect.

Cytochrome P450 3A4 (Homo sapiens), sequence (P08684 whole entry, looked up): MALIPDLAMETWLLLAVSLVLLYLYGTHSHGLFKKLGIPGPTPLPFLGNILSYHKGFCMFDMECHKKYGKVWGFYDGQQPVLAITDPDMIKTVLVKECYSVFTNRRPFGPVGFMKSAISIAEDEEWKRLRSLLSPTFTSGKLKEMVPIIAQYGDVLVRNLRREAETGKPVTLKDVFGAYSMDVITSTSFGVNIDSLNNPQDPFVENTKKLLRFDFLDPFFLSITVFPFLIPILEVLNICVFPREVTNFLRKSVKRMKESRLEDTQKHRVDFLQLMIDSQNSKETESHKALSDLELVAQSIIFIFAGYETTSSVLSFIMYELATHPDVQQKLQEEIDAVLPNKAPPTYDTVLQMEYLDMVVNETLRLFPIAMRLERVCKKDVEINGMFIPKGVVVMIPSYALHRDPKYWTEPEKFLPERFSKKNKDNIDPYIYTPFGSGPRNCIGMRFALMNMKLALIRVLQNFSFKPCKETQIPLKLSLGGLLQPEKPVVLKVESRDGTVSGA

The assay deals with Cytochrome P450 3A4 (Homo sapiens) (UniProt P08684). The assay is described as follows: qHTS Assay for Inhibitors and Substrates of Cytochrome P450 3A4 (AID 884). Also: nearly all actives have a fitted effect of over 50% in size. Conditions: recombinant CYP3A4, Luciferin-PPXE luminescence; series mostly up to 57.1 µM. As for the experimental part:
NIH Molecular Libraries Screening Centers Network [MLSCN]
NIH Chemical Genomics Center [NCGC]
The P450 gene superfamily is involved in the metabolism and clearance of xenobiotics. This assay used human CYP3A4 to measure the dealkylation of luciferin-6' phenylpiperazinylyl (Luciferin-PPXE; […]) to luciferin. The luciferin is then measured by luminescence after the addition of a luciferase detection reagent. Luciferin-PPXE concentration in the assay was equal to its KM for CYP3A4. Inhibitors and some substrates limit the production of luciferin, and decrease measured luminescence.
NCGC Assay Protocol Summary:
Two uL of enzyme and substrate mix (final concentrations: 20nM CYP3A4, 25uM Luciferin-PPXE, 200mM KPO4) were dispensed into a white, solid bottom 1536-well microtiter plate. 23nL of compound was transferred by a pin tool. The plate was incubated at RT for 10 min. Two uL of an NADPH regeneration solution (Promega supplied reagent) was dispensed and the reaction was allowed to continue for 60 min at RT. Then the reaction was stopped by reconstituted luciferin detection buffer. After another 20 min of incubation the plate was read on the ViewLux (Perkin Elmer) at 60 sec exposure and 2x2 binning. This protocol was carried out with Promega-Glo reagents and further information can be found at http://www.promega.com/tbs/tb325/tb325.pdf. Data were normalized to the to AC100 inhibition (57 uM ketoconazole).
Keywords: P450, CYP3A4, Luciferase, MLSMR, MLSCN, NIH Roadmap, qHTS, NCGC
For orientation: Quantitative high-throughput screening tests each substance at several concentrations.
Take `Cc1cnc(CNc2ncncc2-c2cccc(C#N)c2)cn1`: the Potency was 2000 nM (active).
Regarding `Cc1ccccc1-c1cc(Nc2ccccc2)ncn1`, the Potency result was “inactive”.
Then `Cc1nc(N2CCOCC2)c2nc(-c3ccccc3)n(CCCN(C)C)c2n1`, with “inactive”; and `CCCn1c(C)nc2c(NCCCN(CC)CC)nc(C)nc21`, with “inactive”.
As for `CCN(CC)CCCC(C)n1c(-c2ccccc2)nc2c(NC3CCCCC3)nc(C)nc21` (stereo not given), the figure is 12600 nM (active).
As for `CS(=O)(=O)Nc1cccc(-c2ccc3ncnc(NC4CC4)c3c2)c1`, the figure is 6310 nM (active); as for `Clc1ccccc1-c1nccc(-n2ccnc2)n1`, 1260 nM (active).
In the case of `Cc1nc(N2CCOCC2)c2nc(-c3ccccc3)n(CCCN3CCOCC3)c2n1`, the Potency was 15800 nM (active).
Consider `COc1cc(=O)n(C)c2c(OCC(O)C(C)(C)O)cccc12` (stereo not given), for which the Potency result is “inactive”.
In the case of `Fc1ccc(Nc2ncncc2-c2ccccc2C(F)(F)F)cc1`, the Potency was 398 nM (active).
Consider `Cc1cccc(CNc2ncncc2-c2cccc(C#N)c2)c1`, for which the Potency was 199 nM (active).
As to `N#CCCn1c(=O)c(CCc2ccccc2)nc2cnc(Oc3cccc(Cl)c3)nc21`, the Potency was 794 nM (active).
As to `c1cncc(CNc2ncnc3ccc(-c4ccoc4)cc23)c1`, the Potency is 1580 nM (active).
As to `CC(=O)NCCNc1ncncc1-c1ccccc1C`, the Potency was 2510 nM (active).
On to `O=S(=O)(c1ccccc1)N1CCC2(CCN(C(c3ccccc3)c3ccccc3)CC2)CC1`, for which the Potency result was “inactive”.
As to `CCCn1c(C)nc2c(NCCCN(CCO)CCO)nc(C)nc21`, the Potency result was “inactive”.
As to `Cc1noc(C)c1-c1cc(NC2CCNCC2)ncn1`, the Potency result was “inactive”.
Regarding `COc1ccccc1-c1cncnc1NCCNC(C)=O`, the Potency is 2000 nM (active).
`COC1=C(OC)C(=O)C(C/C=C(\C)CC/C=C(\C)CC/C=C(\C)CC/C=C(/C)CC/C=C(\C)CC/C=C(\C)CC/C=C(\C)CC/C=C(\C)CC/C=C(\C)CCC=C(C)C)=C(C)C1=O`: the Potency result was “inactive”.
With `FC(F)(F)c1cc(CN2CCCC3(CCNCC3)C2)cc(C(F)(F)F)c1`, the Potency is 7940 nM (active).
`O=C(c1cccc(F)c1)N1CCC2(CC1)CCN(c1cccc(-c3ccccc3)c1)CC2`: the Potency result is “inactive”.
As to `COc1ccc(-n2c(=O)c(-c3ccccc3)nc3cnc(N4CCN(C)CC4)nc32)cc1`, the Potency result is “inactive”.
Then `O=C(c1cc(C(F)(F)F)cc(C(F)(F)F)c1)N1CCC2(CC1)CN(c1ccccc1)C2`, with “inactive”.
Turning to `Cc1cccc(CNc2nc(-c3ccc4c(c3)OCO4)nc3ccccc23)c1`, the Potency is 398 nM (active).
As for `Cc1ccccc1-c1cncnc1NCc1ccccc1`, the figure is 316 nM (active).
Take `OC[C@H]1O[C@@H](n2cnc3c(NCCc4ccccc4)ncnc32)[C@H](O)[C@H]1O`: the Potency entry was “inactive”.
As for `CCN(CC)CCCC(C)n1c(-c2ccccc2)nc2c(NCCO)nc(C)nc21` (stereo not given), the entry is “inactive”; as for `CS(=O)(=O)Nc1cccc(-c2cncnc2NCc2cccs2)c1`, 398 nM (active); as for `COc1ccccc1CCn1c(=O)c(-c2cccc(F)c2)nc2cncnc21`, 3160 nM (active).
Consider `CN(Cc1ccco1)c1ncncc1-c1ccccc1Cl`, for which the Potency is 501 nM (active).
Then `COC(=O)N1CCC2(CCN(Cc3nccs3)CC2)CC1`, with “inactive”.
Then `C[C@@H]1[C@H](O)[C@@H](C)/C=C/C=C/C=C/C=C/C=C/C=C/C=C/[C@H](O[C@@H]2O[C@H](C)[C@@H](O)[C@H](N)[C@@H]2O)C[C@@H]2O[C@](O)(C[C@@H](O)C[C@@H](O)[C@H](O)CC[C@@H](O)C[C@@H](O)CC(=O)O[C@H]1C)C[C@H](O)[C@H]2C(=O)O`, with “inactive”; and `Cc1noc(C)c1-c1cncnc1NCc1ccccc1`, with 2000 nM (active); and `CC(C)NC(=O)N1CCC2(CC1)CCN(C(=O)c1cc(C(F)(F)F)cc(C(F)(F)F)c1)CC2`, with “inactive”.
For `COc1ccccc1-c1cncnc1NCc1cccnc1`, the Potency is 501 nM (active).
With `c1csc(CNc2ccnc(-c3ccoc3)n2)c1`, the Potency was 7940 nM (active).
`COc1ccc(CNc2cc(-c3ccccc3Cl)ncn2)c(OC)c1`: the Potency was 6310 nM (active).
Consider `FC(F)(F)c1ccccc1-c1nccc(NCc2cccs2)n1`, for which the Potency is 2000 nM (active).
For the compound `CCCn1c(-c2ccc(F)cc2)nc2c(NCCN3CCSCC3)nc(C)nc21`, the Potency is 20000 nM (active).
On to `Cc1nc(NC2CCCCC2)c2nc(-c3ccccc3)n(CCCN3CCCCC3C)c2n1` (stereo not given), for which the Potency is 10000 nM (active).
